Pf Dd2 inh: blocks growth of Plasmodium falciparum Dd2 parasites; P. falciparum Dd2 growth, SYBR Green, 72 h; stronger effect = lower value; activity change, % at 10 µM; hit rate 2.3% among 94,000; in the data active means activity change below about -80%
C diff growth: C. difficile growth inhibition | Clostridium difficile clinical isolate growth, OD600, 24 h; stronger effect = lower value | growth activity, negative = inhibition, % at 16 µg/mL (by protocol) | hit rate 0.25% among 86,000 | AID 1259249;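 active means mean growth activity at or below -80% and every replicate also at or below -80%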
T cruzi growth: blocks T. cruzi growth in NIH3T3 culture; T. cruzi beta-gal in NIH3T3, GalScreen luminescence, 90 h; inhibition, % at 8.34 µM; hit rate 5.9% among 77,000; AID 624255;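 active means mean inhibition above about 93%, with at least 55% of replicates each passing it, limit read from the data, passing the limit was not always enough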
Of the large screens only hits and unclear results are named; the others gave an inactive call. In the library only some 6.8% were active in any assay of this set; here they are far more common.

CN(C)C(=O)C[C@H]1CC[C@H]2[C@@H](COC[C@@H](O)CN2C(=O)c2ccncc2)O1	none (no result: Pf Dd2 inh)
COc1ccc(S(=O)(=O)Nc2ccc3c(c2)C(=O)N([C@@H](C)CO)C[C@@H](C)[C@@H](CN(C)S(=O)(=O)c2cccs2)OCCCC[C@H](C)O3)cc1	none
C[C@@H]1CN([C@H](C)CO)C(=O)c2cccc(NC(=O)CCCCCC(=O)Nc3ccccc3N)c2O[C@@H]1CN(C)S(=O)(=O)c1ccc(Cl)cc1	Pf Dd2 inh -87.9
O=C(C[C@@H]1C=C[C@H](NC(=O)c2ccncc2)[C@@H](CO)O1)NCC1CCCCC1	none (no result: Pf Dd2 inh, T cruzi growth)
C[C@@H]1CCCCO[C@H](CN(C)S(=O)(=O)c2ccc(Cl)cc2)[C@@H](C)CN([C@@H](C)CO)C(=O)c2cc(NS(=O)(=O)c3ccc(F)cc3)ccc2O1	none
COc1ccc2c3c([nH]c2c1)[C@@H](CO)N(Cc1cc(F)ccc1F)CC31CN(C(C)=O)C1	none (no result: T cruzi growth)
COCC#Cc1ccc2c(c1)O[C@@H](CN(C)S(=O)(=O)c1cccc(OC)c1)[C@H](C)CN([C@@H](C)CO)S2(=O)=O	none
O=C(C[C@@H]1C[C@@H]2c3cc(NC(=O)c4ccc5c(c4)OCO5)ccc3O[C@@H]2[C@H](CO)O1)NCc1cccc(F)c1	none
CC(C)OC(=O)N(C)C[C@H]1OCc2ccccc2-c2ccccc2C(=O)N([C@@H](C)CO)C[C@@H]1C	none
COCC#Cc1ccc(CC[C@H]2O[C@H]3CC[C@@H](CO)O[C@H]3C[C@@H]2n2cc(C3CC3)nn2)cc1	Pf Dd2 inh -89 (no result: T cruzi growth)
Cn1cnc(S(=O)(=O)N2CCCCN3[C@H](CO)[C@H](c4ccc(-c5ccccc5)cc4)[C@@H]3C2)c1	none
CCCC(=O)N1CCC2(CC1)CN(Cc1nccs1)[C@H](CO)c1[nH]c3cc(OC)ccc3c12	none (no result: T cruzi growth)
CCCNC(=O)C[C@@H]1CC[C@@H]2[C@@H](COc3ccc(NS(=O)(=O)CC)cc3C(=O)N2C)O1	none
Cc1noc(C)c1S(=O)(=O)N(C)C[C@H]1OCCCC[C@H](C)Oc2ccc(NC(=O)Nc3ccc(C(F)(F)F)cc3)cc2C(=O)N([C@@H](C)CO)C[C@@H]1C	Pf Dd2 inh -83, T cruzi growth 89
O=C(C[C@@H]1CC[C@H]2[C@@H](COC[C@H](O)CN2C(=O)c2cnccn2)O1)NCc1ccc(Oc2ccccc2)cc1	none (no result: T cruzi growth)
C[C@@H]1CN([C@H](C)CO)C(=O)c2cc(C#CC3CCCCC3)cnc2O[C@H]1CN(C)S(=O)(=O)c1ccc(F)cc1	none
O=C(NC1CCCC1)[C@@H]1[C@@H](CO)[C@@H]2Cn3c(ccc(C4=CCCC4)c3=O)[C@H]1N2CC1CC1	none
C[C@@H]1CCCCO[C@@H](CN(C)CC2CCCCC2)[C@H](C)CN([C@@H](C)CO)C(=O)c2cc(NC(=O)c3ccccc3)ccc2O1	none
COc1ccc(S(=O)(=O)N(C)C[C@H]2OCCCC[C@@H](C)Oc3ccc(NC(=O)c4ccccc4)cc3C(=O)N([C@@H](C)CO)C[C@H]2C)cc1	none
CCC(=O)N(C)C[C@@H]1Oc2cc(C#Cc3ccncc3)ccc2S(=O)(=O)N([C@H](C)CO)C[C@@H]1C	none
C[C@@H]1CN([C@H](C)CO)S(=O)(=O)c2ccc(C#Cc3ccccc3F)cc2O[C@H]1CN(C)C(=O)Cc1ccncc1	none (no result: T cruzi growth)
CCCC#Cc1ccc(CC[C@H]2O[C@H]3CC[C@H](CO)O[C@H]3C[C@@H]2n2cc(C(C)(C)O)nn2)cc1	Pf Dd2 inh -85 (no result: T cruzi growth)
COc1cccc(NC(=O)N[C@H]2CC[C@H](CC(=O)NCc3ccccn3)O[C@@H]2CO)c1	none
CN1C(=O)c2cc(NC(=O)c3ccc(Cl)cc3)ccc2OC[C@H]2O[C@@H](CC(=O)NCc3cccc(F)c3)CC[C@H]21	none
C[C@H](CO)N1C[C@H](C)[C@H](CN(C)Cc2ccc(C(=O)Nc3ccccc3N)cc2)Oc2ccc(NC(=O)Cc3ccccc3)cc2CC1=O	Pf Dd2 inh -87.4 (no result: T cruzi growth)
CN1c2ccc(-c3ccc(F)cc3)cc2[C@@H]2[C@@H](CCN2C(=O)c2ccccn2)[C@H]1CO	none
C[C@H]1CN([C@@H](C)CO)C(=O)c2cc(NC(=O)Nc3ccc(C(F)(F)F)cc3)ccc2O[C@H]1CN(C)Cc1ccc(C(F)(F)F)cc1	none
COc1ccc(CN2CC3(CCN(C(=O)Cc4ccncc4)CC3)c3c([nH]c4cc(OC)ccc34)[C@@H]2CO)cc1	Pf Dd2 inh -86.0 (no result: T cruzi growth)
C[C@H](CO)N1C[C@H](C)[C@@H](CN(C)C(=O)Nc2cccc3ccccc23)Oc2ccc(NC(=O)Nc3ccc4c(c3)OCO4)cc2CC1=O	Pf Dd2 inh -82
COc1ccccc1C#Cc1cnc2c(c1)C(=O)N([C@@H](C)CO)C[C@H](C)[C@H](CN(C)C(=O)CC1CC1)O2	none
C[C@H]1CN([C@@H](C)CO)C(=O)c2c(c3ccccc3n2C)-c2ccccc2CO[C@@H]1CN(C)C(=O)Nc1ccc(-c2ccccc2)cc1	Pf Dd2 inh -89.3 (no result: T cruzi growth)
O=C1O[C@@H](c2ccccc2)[C@@H](c2ccccc2)N2[C@@H](c3ccc(O)cc3)[C@]3(C(=O)Nc4ccc(C#CC5=CCCCC5)cc43)[C@@H](C(=O)N3CCCCCCC3)[C@H]12	none (no result: Pf Dd2 inh, T cruzi growth)
COc1ccc2c3c([nH]c2c1)[C@@H](CO)N(Cc1nccs1)CC31CCN(Cc2ccncc2)CC1	none (no result: T cruzi growth)
CCCC(=O)N1CCC2(CC1)CN(Cc1ccncc1)[C@@H](CO)c1[nH]c3cc(OC)ccc3c12	Pf Dd2 inh -91.2 (no result: T cruzi growth)
COCC(=O)N1CCCCN2[C@H](CO)[C@@H](c3ccc(-c4ccc(C)cc4)cc3)[C@H]2C1	none
COc1ccc(S(=O)(=O)N(C)C[C@@H]2OCCCC[C@H](C)Oc3ccc(NC(=O)c4ccccc4)cc3C(=O)N([C@H](C)CO)C[C@H]2C)cc1	Pf Dd2 inh -83
CC(=O)N(C)C[C@@H]1Oc2cc(-c3ccc(F)cc3)ccc2S(=O)(=O)N([C@H](C)CO)C[C@H]1C	none
C[C@@H]1CN([C@@H](C)CO)C(=O)c2cccc(NC(=O)C3CC3)c2O[C@H]1CN(C)Cc1ccc(-c2ccccc2)cc1	Pf Dd2 inh -89
C[C@H](CO)N1C[C@H](C)[C@@H](CN(C)Cc2ccccc2)Oc2ccc(NC(=O)Nc3ccc(C(F)(F)F)cc3)cc2C1=O	none
COc1cccc(S(=O)(=O)N2CC[C@H]3[C@H](CO)Nc4ccc(C#Cc5cccnc5)cc4[C@H]32)c1	none (no result: T cruzi growth)
O=S(=O)(Cc1ccccc1)NCC[C@@H]1CC[C@H](NS(=O)(=O)c2ccc(F)cc2)[C@H](CO)O1	none
COc1ccc(S(=O)(=O)N(C)C[C@H]2OCCCC[C@H](C)Oc3ccc(NC(=O)c4ccccc4)cc3C(=O)N([C@H](C)CO)C[C@H]2C)cc1	Pf Dd2 inh -87
C[C@@H]1CN([C@@H](C)CO)C(=O)c2cc(NC(=O)Cc3ccccc3)ccc2O[C@@H]1CN(C)C(=O)Nc1cccc2ccccc12	none
C[C@@H]1CN([C@@H](C)CO)C(=O)c2c(c3ccccc3n2C)-c2ccccc2CO[C@H]1CN(C)C(=O)c1ccccc1	none (no result: C diff growth)

High-throughput results from PubChem.
